# Bioassay records from PubChem BioAssay.
# TRPM1 prom inh = inhibitors of MITF-dependent TRPM1 promoter reporter, primary screen, cell-based, SK-MEL-5, single point, luciferase; SK-MEL-5 TRPM1 promoter luciferase, 24 h; inhibition, % at 12.5 µM; 330,000 tested, 0.83% active;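 active = mean inhibition across replicates of 60% or more, whatever share of single replicates reaches that level; inconclusive = some that reach 60%, reason not given; inactive = mean inhibition across replicates below 60%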
# C2C12 statin = suppressors of statin myotoxicity in C2C12 myotubes, primary screen, cell-based, single point, plate reader; C2C12 myotubes + simvastatin, ATP luminescence, 48 h; scaled: DMSO 0, geranylgeraniol control 100; rescue of ATP level, % at 7.49 µM; 330,000 tested, 0.78% active; AID 602340, 2012;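 active = mean ATP rescue above about 67%, or every replicate alone reaching that limit, limit read from the data, passing the limit was not always enough; inconclusive = no clear call, values can overlap the other calls; inactive = mean under the limit and some replicate under it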;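 also: myotubes were challenged with 10 µM simvastatin during compound exposure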
# MITF act = activators of MITF-driven TRPM1 promoter reporter, primary screen, cell-based, SK-MEL-5, luciferase, single point; SK-MEL-5 TRPM1-promoter luciferase, 24 h; % of positive control, neutral wells = 0; activation, % at 12.5 µM; 300,000 tested, 0.75% active;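 active = mean activation of at least 80% with every replicate also reaching 80%; inconclusive = mean reaches 80% but some replicate falls short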;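 also: 0% = neutral control wells and 100% = parthenolide positive control wells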
# Wnt bcat act = Wnt/beta-catenin pathway activators, primary screen, cell-based, plate reader, single point; Wnt/beta-catenin reporter cell assay, activator; activation, % at 9.35 µM; 300,000 tested, 1.2% active; AID 743398, 2014; in the data active = activation above about 30%, passing the limit was not always enough; inconclusive = no clear call, values can overlap the other calls;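 also: 0% = neutral control wells and 100% = positive control wells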
# LMP1 NFkB inh = EBV LMP1-driven NF-kappaB luciferase reporter inhibitors, primary screen, cell-based, luminescence, single point; LMP1-induced NF-kappaB luciferase reporter cells; 350,000 tested, 0.69% active; inhibition, % at 12.5 µM; in the data active = inhibition above about 41%; inconclusive = no clear call, values can overlap the other calls;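 also: 0% = neutral control wells and 100% = reference inhibitor control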
# esBAF inh = Bmi1 luciferase reporter increase in mESCs, primary screen, esBAF inhibitor project, mouse ES cells, Bmi1 luciferase knock-in, single point; reporter increase, % at 12.5 µM; 350,000 tested, 2% active; 24 h; 100% = twice the neutral-well signal; in the data active = activation above about 40%; inconclusive = no clear call, values can overlap the other calls;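 also: 0% = median of the plate's neutral control wells and 100% = double that signal; a rise in the Bmi1 reporter signal indicates esBAF inhibition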
# * = called active by the depositor; ? = inconclusive; . = no result given. An excerpt weighted towards active compounds, which were near 4% of everything screened.
SMILES,TRPM1 prom inh,C2C12 statin,MITF act,Wnt bcat act,LMP1 NFkB inh,esBAF inh
C=CCNc1nc(N)c(C(=O)c2ccc3c(c2)OCO3)s1,-35,27,46,.,-1,52*
CO[C@@H]1CN(C)C(=O)c2cc(NC(C)=O)ccc2OC[C@@H](C)N(C(=O)c2ccc(F)cc2)C[C@@H]1C,.,-8,.,.,.,-8
COc1ccc(NC(=O)CSc2ccccn2)c([N+](=O)[O-])c1,.,-3,.,39*,.,?
Cc1cc(C)nc(Nc2n[nH]c(-c3ccccc3C)n2)n1,-57,.,58,14,-32,.
Cc1nc2c3cc(Cl)ccc3n(CCN3CCCCC3)c2s1,25,-35,-23,.,-7,51*
OC(c1cccc(Cl)c1)c1nc(-c2ccc3c(c2)OCO3)cs1 (stereo not drawn),.,15,.,9,.,2
O=C(Nc1ccc(N2CCOCC2)c(Cl)c1)c1ccc(F)cc1,-120,-24,122*,16,-6,?
COc1ccccc1NC(=O)Nc1ccc2c(c1)nnn2C,-60,-36,64,.,-22,.
CCOc1ccc(C=NN2CCCCCC2)cc1OCC,-1,-1,9,-3,0,-6
CC(C)(C)c1cc(NC(=O)c2cccs2)no1,-53,-16,63,31*,-7,-9
O=C(Nc1nc(=O)c2ccccc2s1)c1ccc(Cl)cc1,-10,80*,.,-3,-22,22
CCCOC(c1ccccc1)(c1ccc(C(F)(F)F)cc1)C(Oc1nc(C)cc(C)n1)C(=O)O (stereo not drawn),-1,-12,.,-4,43*,11
OC1(c2cccc(C(F)(F)F)c2)CCN(c2ccc(-c3ccccc3)nn2)CC1,-66,-50,67,-2,-35,67*
COC(=O)Cn1c2ccc(Cl)cc2c2nc(C)sc21,5,.,-4,0,7,.
Cc1cc(NC(=O)c2cc3cccc([N+](=O)[O-])c3[nH]2)ccc1F,-58,-34,53,41*,-39,84*
CCCN1C(=O)c2ccc(C(=O)Nc3cc(C)ccc3O)cc2C1=O,-59,6,.,6,0,30
O=C(Nc1ccccc1)Nc1nnc(-c2cccs2)s1,-70,.,73,29,-19,.
COc1cccc(OC)c1C1=CC(=O)C[C@H](c2ccc3c(c2)OCO3)C1,2,-6,-5,-2,-5,1
COc1cc(/C=C(/C(=O)c2cccs2)c2nc3ccccc3[nH]2)cc(OC)c1O,53,120*,.,.,-33,101*
CN(C)S(=O)(=O)c1cccc(-c2nnc(-c3ccccc3)o2)c1,-85,.,86*,0,-19,.
O=C1C(=Cc2ccco2)CCC1=Cc1ccco1,-22,6,22,0,-2,1
Cc1ccc(-n2nc3ccc(N)cc3n2)cc1Cl,-15,12,19,10,-19,-12
CCOC(=O)C1CCN(C(=O)c2ccc3c(=O)n4c(nc3c2)CCCCC4)CC1,-6,.,9,-3,-5,.
Oc1c(C(Nc2nccs2)c2ccc(C(F)(F)F)cc2)ccc2cccnc12 (stereo not drawn),80*,.,-78,-3,73*,.
CCn1cc(C(=O)N(C)c2cc(C)ccc2OC)c2cc(OC)c(OC)cc2c1=O,-2,-7,3,-1,9,-7
SMILES,TRPM1 prom inh,C2C12 statin,MITF act,Wnt bcat act,LMP1 NFkB inh,esBAF inh
CCOc1cc(/C=C2/C(=N)N3N=C(CC)SC3=NC2=O)ccc1OC(=O)c1ccco1,9,5,-8,0,43*,-3
Cc1cccc(NC(=O)c2cc3ccccc3o2)c1,-26,.,28,42*,-58,63*
CCNC(=S)NNC(=O)c1cc(-c2cccc(OC)c2)nc2ccccc12,1,.,5,.,-10,.
Cn1c(SCc2nc3ccccc3n2CCO)nc2ccccc21,-2,.,5,-4,4,.
Cc1cc(=O)nc2c3ccccc3n(CC(=O)NCCCN3CCOCC3)n12,0,-1,0,.,-3,-5
O=C(c1cnc2n(c1=O)CCS2)N1CCN(C(c2ccccc2)c2ccc(Cl)cc2)CC1 (stereo not drawn),-8,76*,13,.,-23,-10
CN(C)C(=O)c1ccc(NC(=O)c2cc(-c3ccco3)nc3ccccc23)cc1,-7,.,7,-2,-8,.
O=C(C[C@@H]1C[C@@H]2c3cc(NC(=O)Nc4ccc(C(F)(F)F)cc4)ccc3O[C@@H]2[C@H](CO)O1)NCc1ccccn1,.,-3,.,.,.,-5
Brc1ccc(N=Nc2ccc3ccccc3n2)cc1,55,.,.,-11,63*,.
COc1ccccc1NC(=O)/C=C\c1ccco1,-26,-3,31,9,-23,54*
CC1CCCC(C)N1C(=O)CSc1nnc(-c2cccs2)o1 (stereo not drawn),-59,2,54,.,-10,46*
Cc1nc(=O)c(-c2ccccc2)c(C)n1-c1ccccc1,8,21,.,1,-23,-2
C[C@H](CO)N1C[C@H](C)[C@H](CN(C)S(=O)(=O)c2ccc(F)cc2)Oc2c(NC(=O)Nc3ccccc3)cccc2C1=O,.,4,.,.,.,-1
Cn1cccc1C(=O)OCc1cc(-c2ccco2)on1,-94,2,98*,27,-20,83*
CCc1ccc(NC(=S)NC(=O)CC(C)C)cc1,-39,.,51,61*,-4,.
C=Cc1ncc(OC)c2c1[nH]c1ccccc12,82*,-124,-82,.,-12,-13
C/C(=N\Nc1ccccn1)c1ccc(Br)s1,.,-8,.,4,.,28
CCCCNC(=O)C1c2ccccc2C(=O)N(c2ccc(OC)cc2)C1c1ccc(OC)cc1 (stereo not drawn),8,.,-5,.,-11,.
COc1ccccc1/C=C/c1nc2ccc(OC(C)=O)cc2c(=O)o1,10,8,-5,0,1,11
COc1cccc(N(C(=O)CCl)C(C(=O)NCCc2ccccc2)c2cccs2)c1 (stereo not drawn),88*,-152,-89,-3,36,15
CC=Cc1ccc2n(c1=O)C[C@@H]1[C@@H](CO)[C@H](C(=O)N3CCC(Cc4ccccc4)CC3)N(CC)[C@H]21 (mixture of isomers),.,-40,.,.,.,11
O=C1C(F)=CC(COC(c2ccccc2)(c2ccccc2)c2ccccc2)OC1n1cc(F)c(=O)[nH]c1=O (stereo not drawn),114*,.,.,-21,-3,.
